Measurements published in PubChem BioAssay AID1619 (SRMLSC, 2009).
Where “and” joins values, the source holds several entries; their conditions need not be identical. Identical values can stand only once. The campaign covered roughly 220,000 compounds. About 830 (0.38%) were called active.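 The calls were made as follows: active = compound inhibiting the enzyme by more than half at any dose during confirmatory dose-response retesting; inconclusive = strong single-dose inhibitors picked by rank but not retested; inactive = the rest.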 A selection follows. Results with a measured potency or affinity are listed apart.

These compounds were tested against Leucine aminopeptidase (Plasmodium falciparum (isolate 3D7)) (UniProt Q8IL11) (assay: P. falciparum M17LAP inhibitors, primary screen, biochemical, fluorogenic H-Leu-NHMec substrate, 1536-well (AID 1619;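 also: plate controls were full reaction with DMSO carrier for no effect and no enzyme background for full effect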)). Details: recombinant M17LAP, H-Leu-NHMec fluorogenic kinetic assay; at 30 µM; hits give high values.
Leucine aminopeptidase (Plasmodium falciparum (isolate 3D7)), sequence (Q8IL11 whole entry, looked up): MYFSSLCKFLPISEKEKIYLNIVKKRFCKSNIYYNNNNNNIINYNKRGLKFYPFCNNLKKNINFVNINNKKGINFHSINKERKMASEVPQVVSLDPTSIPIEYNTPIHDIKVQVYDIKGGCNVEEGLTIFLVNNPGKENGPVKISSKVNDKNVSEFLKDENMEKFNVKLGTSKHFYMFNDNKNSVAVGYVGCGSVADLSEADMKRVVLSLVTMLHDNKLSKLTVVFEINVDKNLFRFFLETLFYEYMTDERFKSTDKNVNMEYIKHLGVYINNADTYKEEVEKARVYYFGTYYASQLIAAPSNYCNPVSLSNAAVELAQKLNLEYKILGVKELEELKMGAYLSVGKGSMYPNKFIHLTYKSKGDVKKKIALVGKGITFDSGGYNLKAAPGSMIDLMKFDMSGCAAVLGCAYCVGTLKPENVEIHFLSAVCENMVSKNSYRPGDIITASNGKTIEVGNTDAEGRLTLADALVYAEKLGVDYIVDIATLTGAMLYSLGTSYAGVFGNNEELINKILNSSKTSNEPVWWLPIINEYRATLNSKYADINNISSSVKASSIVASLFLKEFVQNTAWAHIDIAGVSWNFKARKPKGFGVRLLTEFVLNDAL

inhibition, inactive:
O=C(Nc1nc2ccccc2s1)c1ccccc1 0.27%
Cc1ccc(C(=O)Nc2nc(=O)n(C(=O)c3ccccc3C)s2)cc1 31.9%
Cc1ccc(C(=O)Nc2nc(=O)[nH]s2)cc1 -1.57% and 13.4%
Cn1sc(NC(=O)c2ccc(Cl)cc2)nc1=O 0.57%
Cn1sc(NC(=O)c2ccccc2Cl)nc1=O -13.2%
Cc1ccc(C(=O)Nc2nc(=O)n(C)s2)cc1 4.51%
Cn1sc(NC(=O)c2cccc(Cl)c2)nc1=O 12.3%
O=C(Nc1nc(=O)n(C(=O)c2cccc(C(F)(F)F)c2)s1)c1ccccc1 22.5%
CCN(CC)CCCN1C(=O)CSC1c1ccc2c(c1)OCO2 (stereo not drawn) 20.1%
O=C(NNC(=O)c1ccc(Br)o1)c1ccc(NC(=O)c2ccccc2)cc1 -6.75%
COCCCN(C(=S)NC(=O)c1ccc(C(C)(C)C)cc1)c1c(N)n(Cc2ccccc2)c(=O)[nH]c1=O 16.9%
Cc1ccc(C)c(Cn2c(=O)n(CCCC(=O)NCc3ccco3)c(=O)c3ccccc32)c1 10%
Cc1csc2nc(CCNS(=O)(=O)c3cccs3)cn12 -4.9%
O=C(NCc1ccccc1)C1=C[C@@H](c2ccc(Br)cc2)C[C@@H](OCc2ccc(CO)cc2)O1 7.8%
CCCc1[nH]nc2c1C(c1cn[nH]c1-c1ccc(F)cc1)C(C#N)=C(N)O2 (stereo not drawn) 29.9%
C=CCN(c1ccccc1)S(=O)(=O)c1cc(C(=O)NC2=NCCS2)ccc1Cl -0.31%
CC(C)Oc1cccc(C(=O)C2CCCN(Cc3cccn3-c3cccnc3)C2)c1 (stereo not drawn) 4.62%
O=C(COc1ccc(Br)cc1)Nc1nnc(-c2cccnc2)s1 -6.24%
Cc1ccc(C(=O)/C=C/c2c[nH]c3ccccc23)cc1 5.88%
COCCCNC(=O)c1ccccc1NS(C)(=O)=O -1.32%
CCOC(=O)C1CCN(S(=O)(=O)c2cnc[nH]2)CC1 3.88%
CC1CN(C(=S)c2cccc([N+](=O)[O-])c2)CC(C)O1 (stereo not drawn) 4.78%
Cc1nc2ccccc2n1C(=O)c1ccccc1[N+](=O)[O-] 7.68%
CCn1c(SCC(=O)Nc2cccc(C)n2)nnc1-c1ccco1 4.98%
Cc1ccccc1S(=O)(=O)Nc1nc2ccccc2nc1N1CCOCC1 16.6%
CC1=C(C(N)=O)C(c2ccccc2)n2nc(-c3cccs3)nc2N1 (stereo not drawn) -4.69%
Cc1cc(NC(=O)CSc2nnc(CNc3cccc(C(F)(F)F)c3)n2Cc2ccco2)no1 7.47%
O=C(CSc1nnc(CNc2cccc(C(F)(F)F)c2)n1Cc1ccco1)NCc1ccco1 7.9%
COc1ccc(NC(=O)CN(c2ccccc2)S(=O)(=O)N(C)C)cc1Cl -2.44%
COc1ccccc1-c1nnc(SCC(=O)N2CCOCC2)o1 -5.18%
Cc1ccc(S(=O)(=O)NC(=O)c2cc(C)n(-c3ccc(N(C)C)cc3)c2C)cc1 30.1%
Cc1ccc(S(=O)(=O)NC(=O)c2cc(C)n(-c3ccccc3)c2C)cc1 24.3%
COC(=O)c1c(-c2ccc(C(C)(C)C)cc2)csc1NC(=O)C1C2CCC(O2)C1C(=O)O (stereo not drawn) 35.5%
CCOC(=O)c1c(-c2cccc3ccccc23)csc1NC(=O)C1C2CCC(O2)C1C(=O)O (stereo not drawn) 26.3%
CCCOC(=O)c1c(-c2ccc(C)cc2C)csc1NC(=O)C1C2CCC(O2)C1C(=O)O (stereo not drawn) 44.7%
CCOC(=O)c1c(NC(=O)/C=C/C(=O)O)sc(C)c1-c1ccc(F)cc1 9.12%
CCOC(=O)c1cc(NC(=O)C2C3CCC(O3)C2C(=O)O)cc(C(=O)OCC)c1 (stereo not drawn) -8.46%
O=C(O)C1C2CCC(O2)C1C(=O)Nc1ccc(F)cc1 (stereo not drawn) -6.52%
CC(/C=N/NC(=O)c1ccccn1)=C\c1ccco1 9.53%
Cc1ccc([N+](=O)[O-])cc1-c1ccc(/C=N\n2nnnc2N)o1 14.9%
CSc1ccc(Cl)c(C(=O)OCC(=O)N(C)CCC#N)c1 1.64%
Cc1ccc(C)c(N(C(=O)Cn2nnc3ccccc32)C(C(=O)NCc2ccco2)c2ccncc2)c1 (stereo not drawn) -0.41%
O=C1CCC(=O)N1CN(C(=O)c1ccco1)c1ccccc1 -2.98%
Cc1ccc(SCC(=O)NN2C(=O)c3ccccc3C2=O)cc1 2.07%
O=C(Cc1ccccc1)NN1C(=O)c2ccccc2C1=O 23.7%
CCOc1cc(OCC)cc(C(=O)NC(=S)Nc2cccc(C(F)(F)F)c2)c1 3%
COC(=O)c1[nH]c(C)c(/C(O)=C2\C(=O)C(=O)N(CCN3CCOCC3)C2c2ccc(C)o2)c1C (stereo not drawn) 3.85%
COc1ccc(/C=C/C2=NN(C)C(=O)CC2)cc1 48.2%
O=C(O)CCC(=O)Nc1ccc(N2CCCCC2)c(C(=O)O)c1 10.6%
Cc1ccc(NC(=O)c2cc(NC(=O)c3ccccc3C(=O)O)ccc2N2CCCCC2)cc1 -63%
C/C(=N\NC(N)=S)C1(C)CC2(CC(C)(C)OC2=O)C(=O)O1 (stereo not drawn) -1.04%
Nc1nc(SCC(=O)N2N=C3/C(=C/c4ccco4)CCCC3C2c2ccco2)n[nH]1 (stereo not drawn) 9.23%
O=C(CSc1nccc(=O)[nH]1)N1N=C2/C(=C/c3ccco3)CCCC2C1c1ccco1 (stereo not drawn) 13.7%
COc1c(Cl)cc(-c2noc(C)c2C(=O)NCc2ccc3c(c2)OCO3)cc1Cl 2.83%
Cc1ccnc(NC(=O)C2CCC(CNc3c(N4CCCC4)c(=O)c3=O)CC2)c1 (stereo not drawn) 15.6%
CC(C)Nc1nnc(SC(C)C(=O)Nc2ccc(Cl)cn2)s1 (stereo not drawn) 5.71%
COC(=O)N/N=C/c1ccc(OC(=O)/C=C/c2ccco2)cc1 -6.97%
CCOc1cccc2sc(N(CCN(CC)CC)C(=O)c3cccc([N+](=O)[O-])c3)nc12 3.1%
